The record followed here is PubChem BioAssay (EPA / NIEHS).

Records with an inconclusive call do not appear. Activity calls are given as the source filed them. How the source made its calls, unless noted: active means hit-call score of the fitted dose curve at least 0.9, where 1 is the maximum; inactive means score below 0.9.

Steroid hormone receptor ERR1 (Homo sapiens), sequence (P11474 whole entry, looked up, the tested form may be a part): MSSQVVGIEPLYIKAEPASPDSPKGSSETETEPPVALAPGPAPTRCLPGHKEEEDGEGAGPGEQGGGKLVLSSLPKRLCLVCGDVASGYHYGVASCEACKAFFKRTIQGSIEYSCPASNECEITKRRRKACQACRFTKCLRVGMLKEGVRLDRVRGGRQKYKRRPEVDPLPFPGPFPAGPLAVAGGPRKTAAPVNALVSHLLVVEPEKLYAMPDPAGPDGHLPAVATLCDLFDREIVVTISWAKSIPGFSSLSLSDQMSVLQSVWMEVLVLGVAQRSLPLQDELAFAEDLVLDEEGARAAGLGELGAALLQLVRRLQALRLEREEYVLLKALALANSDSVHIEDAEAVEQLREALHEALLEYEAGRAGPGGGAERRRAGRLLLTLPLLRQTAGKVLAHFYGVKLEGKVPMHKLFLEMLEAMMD
Estrogen receptor (Homo sapiens), sequence (P03372 whole entry, looked up, the tested form may be a part): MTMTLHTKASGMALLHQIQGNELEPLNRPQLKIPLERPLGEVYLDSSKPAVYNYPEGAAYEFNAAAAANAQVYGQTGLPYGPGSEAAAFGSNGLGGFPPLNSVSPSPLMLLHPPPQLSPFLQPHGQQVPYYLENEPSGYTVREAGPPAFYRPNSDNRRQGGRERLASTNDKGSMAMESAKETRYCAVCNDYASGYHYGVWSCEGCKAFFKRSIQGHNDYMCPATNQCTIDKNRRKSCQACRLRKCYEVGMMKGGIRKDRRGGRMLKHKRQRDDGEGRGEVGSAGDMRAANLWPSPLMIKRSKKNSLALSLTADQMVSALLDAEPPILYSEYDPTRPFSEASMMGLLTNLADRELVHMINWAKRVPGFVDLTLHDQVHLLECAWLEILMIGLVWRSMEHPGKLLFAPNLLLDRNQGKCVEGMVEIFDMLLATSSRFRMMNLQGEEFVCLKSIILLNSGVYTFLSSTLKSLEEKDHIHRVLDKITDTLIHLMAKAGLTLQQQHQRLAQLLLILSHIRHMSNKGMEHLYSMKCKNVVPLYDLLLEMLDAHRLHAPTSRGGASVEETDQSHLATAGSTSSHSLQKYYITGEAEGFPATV
X-box-binding protein 1 (Homo sapiens), sequence (P17861 whole entry, looked up): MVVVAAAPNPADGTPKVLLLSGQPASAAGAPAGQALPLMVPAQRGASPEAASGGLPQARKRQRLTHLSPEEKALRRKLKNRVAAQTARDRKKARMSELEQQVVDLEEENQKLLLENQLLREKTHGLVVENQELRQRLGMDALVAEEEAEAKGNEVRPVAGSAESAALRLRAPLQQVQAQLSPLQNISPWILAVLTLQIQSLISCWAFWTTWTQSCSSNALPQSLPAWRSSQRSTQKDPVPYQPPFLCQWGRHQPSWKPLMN

Tested on in one experiment: not listed separately
In words: ATG_VDRE_CIS: Attagene CIS-FACTORIAL HepG2 Assay for human Vitamin D Receptor Element (VDRE) (AID 2282968). The note with it: HepG2 VDRE cis-reporter transcription, actives raise or lower the signal. The essentials:
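Steps: transfect HepG2 with multiple reporter transcription units; dose chemicals 24 h; isolate RNA; RT-PCR; label with 6-FAM primer extension; HpaI digest; capillary electrophoresis. Curves fitted both directions against DMSO.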
As to `O=C(O)CCCCC(=O)O`, the molecule was called inactive.
With `Cc1oc(-c2ccccc2)nc1CCOc1cccc2c1ccn2CCC(=O)O`, the call was inactive.
On the same count and under the same terms, the entry for `Cc1nc(C)nc(N2C[C@@H](C)N(c3ccnc([C@@H](C)O)n3)[C@@H](C)C2)n1` is “inactive”; for `Cc1cc(=O)[nH]c(=S)[nH]1` it is “inactive”; for `c1cc(-c2ccncc2)ccn1` it is “inactive”.
Turning to `CCOC(=O)CCC(=O)OCC`, the call was inactive.
`O=C(N[C@@H](Cc1ccccc1)[C@@H](O)C(=O)N1C[C@@H](O)[C@@H](O)C1)c1cc2cc(Cl)ccc2[nH]1`: the molecule was classed as inactive.
On to `O=[N+]([O-])C(CO)(CO)CO`, for which the result was inactive.
As to `CCCCOC(=O)CCCCCCCCC(=O)OCCCC`, the molecule was called inactive.
As to `COc1ccc2c(c1)c(CC(=O)O)c(C)n2C(=O)c1ccc(Cl)cc1`, the call was inactive.
With `COc1ccc(S(=O)(=O)N2C(=O)[C@@](c3ccccc3OC)(N3C[C@H](O)C[C@H]3C(=O)N(C)C)c3cc(Cl)ccc32)c(OC)c1`, the AC50 is 19.8 µM (active).
Turning to `CC1(C)CC(N=C=O)CC(C)(CN=C=O)C1` (centres undefined), the molecule was called inactive.
Same read-out and setting: the result for `CNC(=O)[C@H]1O[C@@H](n2cnc3c(NCc4cc(Cl)ccc4OCc4cc(C)no4)ncnc32)[C@H](O)[C@@H]1N` reads “inactive”; that for `OC[C@@H](O)[C@@H](O)[C@H](O)[C@H](O)CO`, “inactive”.

For a further experiment, the target named is Nuclear receptor subfamily 1 group I member 3 (Homo sapiens) (UniProt Q14994). In words: ATG_CAR_TRANS: Attagene TRANS-FACTORIAL HepG2 Assay for human Constitutive Androstane Receptor (CAR) (AID 2282969; active means hit-call score of the fitted dose curve at least 0.9, where 1 is the maximum;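 further: activators raise reporter mRNA above DMSO so AC50 marks induction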). As to conditions: HepG2 Attagene TRANS-FACTORIAL CAR reporter. The gist of the method: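 Steps: transient transfection of HepG2 with multiple GAL4-UAS reporter units; 24 h compound incubation; RNA isolation, RT-PCR, 6-FAM primer extension, HpaI digest; capillary electrophoresis. Gain-of-signal relative to DMSO negative control.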
Nuclear receptor subfamily 1 group I member 3 (Homo sapiens), sequence (Q14994 whole entry, looked up, the tested form may be a part): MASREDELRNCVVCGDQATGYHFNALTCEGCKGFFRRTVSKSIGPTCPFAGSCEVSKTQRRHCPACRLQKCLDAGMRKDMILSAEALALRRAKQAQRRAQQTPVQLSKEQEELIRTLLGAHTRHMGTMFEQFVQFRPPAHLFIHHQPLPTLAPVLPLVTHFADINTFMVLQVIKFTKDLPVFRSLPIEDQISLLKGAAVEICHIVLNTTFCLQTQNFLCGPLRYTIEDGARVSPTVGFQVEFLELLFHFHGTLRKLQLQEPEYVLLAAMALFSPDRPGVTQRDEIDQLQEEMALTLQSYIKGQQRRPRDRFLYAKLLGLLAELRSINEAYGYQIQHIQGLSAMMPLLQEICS
Turning to `Nc1ccc2c(c1)C(=O)c1ccccc1C2=O`, the outcome was inactive.
On to `Oc1ccc2ccccc2c1N=Nc1ccccc1`, for which the molecule was called inactive.
With `O=C(OCCCCCOC(=O)c1ccccc1)c1ccccc1`, the call was inactive.

The next experiment deals with Estrogen receptor (Homo sapiens) (UniProt P03372). As to the kind of experiment: ATG_ERa_TRANS: Attagene TRANS-FACTORIAL HepG2 Assay for human Estrogen Receptor alpha (ERa) (AID 2282970; active means hit-call score of the fitted dose curve at least 0.9, where 1 is the maximum). As to conditions: HepG2 Attagene TRANS ERa GAL4 reporter, mRNA. The essentials:
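One of 30 multiplexed endpoints from a HepG2 TRANS system, this one reports ERa-Gal4-driven reporter mRNA. Transcripts were quantified 24 hours post-dosing by fluorescent RT-PCR and capillary electrophoresis, with activity scored as induction over DMSO.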
Turning to `Nc1ccc2c(c1)C(=O)c1ccccc1C2=O`, the AC50 was 13.6 µM (active).
Take `CCCCCCCCCCCCCCCC`: the molecule was classed as inactive.
In the case of `c1cc(-c2ccncc2)ccn1`, the result was inactive.
For `CC=Cc1ccc(O)c(OC)c1`, the molecule was classed as inactive.
On to `CCCc1cc(=O)[nH]c(=S)[nH]1`, for which the AC50 is 8.12 µM (active).
With `O=C(N[C@@H](Cc1ccccc1)[C@@H](O)C(=O)N1C[C@@H](O)[C@@H](O)C1)c1cc2cc(Cl)ccc2[nH]1`, the result was inactive.
As for `NCCO`, the result was inactive.
As to `CC(=O)C(C)=CC1C(C)=CCCC1(C)C` (centres undefined), the AC50 is 29.8 µM (active).
Take `C=CCOC(=O)c1ccccc1C(=O)OCC=C`: the AC50 is 76.7 µM (active).
For `C=CCc1ccc(O)c(OC)c1`, the half-maximal activity concentration (AC50) was 41.4 µM (active).
With `Oc1ccc2ccccc2c1N=Nc1ccccc1`, the AC50 was 2.86 µM (active).
As for `CCCCOC(=O)CCCCCCCCC(=O)OCCCC`, the result was inactive.
Take `CC(=O)OC/C=C(\C)CCC=C(C)C`: the molecule was classed as inactive.
Consider `O=C(OCCCCCOC(=O)c1ccccc1)c1ccccc1`, for which the call was inactive.
Take `CCCCCCCCCCCCCCCCCC(=O)O`: the concentration at half-maximal activity (AC50) was 25.9 µM (active).
Regarding `Nc1ccc(S(=O)(=O)c2ccc(N)cc2)cc1`, the outcome was inactive.

In the next experiment the target is Steroid hormone receptor ERR1 (Homo sapiens) (UniProt P11474). In words: ATG_ERRa_TRANS: Attagene TRANS-FACTORIAL HepG2 Assay for human Estrogen-Related Receptor alpha (ERRa) (AID 2282971; active means hit-call score of the fitted dose curve at least 0.9, where 1 is the maximum). The note with it: HepG2 Attagene TRANS reporter, ERRa transactivation. The gist of the method:
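HepG2 cells transiently transfected with multiplexed GAL4-UAS reporter units reading chimeric ERRa-Gal4 activity; 24 h compound exposure. Reporter mRNA measured by RT-PCR, 6-FAM labelling, HpaI digest and capillary electrophoresis; gain of signal fitted versus DMSO baseline.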
For `CCOC(=O)CCC(=O)OCC`, the call was inactive.
Turning to `O=[N+]([O-])C(CO)(CO)CO`, the molecule was classed as inactive.
With `CCCCCCCCCCC`, the call was inactive.

A further experiment addresses X-box-binding protein 1 (Homo sapiens) (UniProt P17861). In words: ATG_Xbp1_CIS: Attagene CIS-FACTORIAL HepG2 Assay for human X-box Binding Protein 1 (XBP1) (AID 2282972). As to conditions: HepG2 XBP1 cis-element reporter, Attagene multiplex; actives raise or lower the signal. The essentials: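 Human hepatoma HepG2, cis-element reporter system, 24 h treatment; mRNA quantified by RT-PCR/CE fluorescence; fit relative to DMSO.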
On to `O=C(O)CCCCC(=O)O`, for which the call was inactive.
With `Cc1oc(-c2ccccc2)nc1CCOc1cccc2c1ccn2CCC(=O)O`, the molecule was called inactive.
`Cc1nc(C)nc(N2C[C@@H](C)N(c3ccnc([C@@H](C)O)n3)[C@@H](C)C2)n1`: the result was inactive.
As for `Cc1cc(=O)[nH]c(=S)[nH]1`, the call was inactive.
Still for that read-out and setting: the entry for `Nc1ccc2c(c1)C(=O)c1ccccc1C2=O` is “inactive”; for `CCCCCCCCCCCCCCCC` it is “inactive”; for `c1cc(-c2ccncc2)ccn1` it is “inactive”.
With `CC=Cc1ccc(O)c(OC)c1`, the molecule was classed as inactive.
Regarding `Clc1cc(Cl)c(Cl)cc1Cl`, the result was inactive.
Regarding `CCCc1cc(=O)[nH]c(=S)[nH]1`, the molecule was called inactive.
On the same count and under the same terms, the entry for `CCOC(=O)CCC(=O)OCC` is “inactive”.
Turning to `O=C(N[C@@H](Cc1ccccc1)[C@@H](O)C(=O)N1C[C@@H](O)[C@@H](O)C1)c1cc2cc(Cl)ccc2[nH]1`, the AC50 is 151 µM (active).
Consider `O=[N+]([O-])C(CO)(CO)CO`, for which the result was inactive.
Turning to `NCCO`, the molecule was called inactive.
Still for that read-out and setting: the entry for `CC(=O)C(C)=CC1C(C)=CCCC1(C)C` (centres undefined) is “inactive”; for `C=CCOC(=O)c1ccccc1C(=O)OCC=C` it is “inactive”; for `CCCCCCCCCCC` it is “inactive”.
Regarding `C=CCc1ccc(O)c(OC)c1`, the molecule was classed as inactive.
For the molecule `Oc1ccc2ccccc2c1N=Nc1ccccc1`, the molecule was called inactive.
The same measure, in the same setting: the result for `CCCCOC(=O)CCCCCCCCC(=O)OCCCC` reads “inactive”; that for `COc1ccc2c(c1)c(CC(=O)O)c(C)n2C(=O)c1ccc(Cl)cc1`, “inactive”; that for `CC(=O)OC/C=C(\C)CCC=C(C)C`, “inactive”.
For `O=C(OCCCCCOC(=O)c1ccccc1)c1ccccc1`, the call was inactive.
On to `CCCCCCCCCCCCCCCCCC(=O)O`, for which the molecule was classed as inactive.
Turning to `Cc1ccc2ncccc2c1`, the call was inactive.
For the molecule `Nc1ccc(S(=O)(=O)c2ccc(N)cc2)cc1`, the call was inactive.
`COc1ccc(S(=O)(=O)N2C(=O)[C@@](c3ccccc3OC)(N3C[C@H](O)C[C@H]3C(=O)N(C)C)c3cc(Cl)ccc32)c(OC)c1`: the AC50 was 69.5 µM (active).
In the case of `CC1(C)CC(N=C=O)CC(C)(CN=C=O)C1` (centres undefined), the outcome was inactive.
Still for that read-out and setting: the entry for `CNC(=O)[C@H]1O[C@@H](n2cnc3c(NCc4cc(Cl)ccc4OCc4cc(C)no4)ncnc32)[C@H](O)[C@@H]1N` is “inactive”.
In the case of `OC[C@@H](O)[C@@H](O)[C@H](O)[C@H](O)CO`, the call was inactive.

Tested on in another experiment: not listed separately
As to the kind of experiment: ATG_M_19_TRANS: Attagene TRANS-FACTORIAL HepG2 Assay for M19 Transcription Factor (Internal Marker) (AID 2282974; active means hit-call score of the fitted dose curve at least 0.9, where 1 is the maximum). The note with it: HepG2 Attagene TRANS-FACTORIAL M19 internal marker reporter. The essentials: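 Transfected HepG2 (GAL4-UAS MRTUs), 24 h compound, TriZol RNA, DNase-treated RT, reporter PCR, FAM label, HpaI digest, CE fluorescence; gain vs DMSO.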
On to `CCCc1cc(=O)[nH]c(=S)[nH]1`, for which the molecule was called inactive.
Consider `CC(=O)OC/C=C(\C)CCC=C(C)C`, for which the molecule was classed as inactive.
As to `Nc1ccc(S(=O)(=O)c2ccc(N)cc2)cc1`, the outcome was inactive.

By AC50 is commonly meant the concentration giving half of the maximal activity seen.
